Results published in the supplement of paper PMC12297408.
Where a name gives a salt, the structure may show the parent alone. A number with no mark means an inactive call.

system: Plasmodium falciparum NF54/iGP1_RE9H ulg8 stage V gametocytes; experiment: gametocyte viability (luciferase signal relative to DMSO control) (% of DMSO control); higher = less gametocytocidal activity, active = 50 or less; details: concentration: 1 µM; exposure time: 72 h
Method: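 Synchronous P. falciparum NF54/iGP1_RE9H ulg8 mature stage V gametocytes (day 12) were exposed to Cayman Epigenetics Screening Library compounds at 10 µM or 1 µM for 72 h at 37 °C. Viability was read as RE9H luciferase bioluminescence, normalised to DMSO plate controls (100%); 50 µM methylene blue was the positive control.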

Row | SMILES | gametocyte viability
1 | COc1cc(C(=O)N2CC[C@@H](O)[C@@H](N)C2)cc2nc(-c3cc4ccccc4n3CC3CC3)n(C)c12 [GSK484 (hydrochloride)] | 94.7
2 | Cc1sc2c(c1C)C(c1ccc(Cl)cc1)=NC(CC(=O)O)c1nnc(C)n1-2 (single isomer, unassigned; (+)) [(+)-JQ1 (free acid)] | 85.8
3 | CN(C)NC(=O)CCC(=O)O [Daminozide] | 95.2
4 | CC1=CC(=O)c2c(O)cccc2C1=O [Plumbagin] | 71.2
5 | N[C@@H]1C[C@H]1c1ccccc1 [Tranylcypromine (hydrochloride)] | 91.7
6 | Cc1sc2c(c1C)C(c1ccc(Cl)cc1)=N[C@@H](CC(N)=O)c1nnc(C)n1-2 | 90.9
7 | C[S+]([O-])CCCCN=C=S (centres undefined) [Sulforaphane] | 99.8

same assay, conditions: concentration: 10 µM; exposure time: 72 h

Row | SMILES | gametocyte viability
8 | COc1cc(C(=O)N2CC[C@@H](O)[C@@H](N)C2)cc2nc(-c3cc4ccccc4n3CC3CC3)n(C)c12 [GSK484 (hydrochloride)] | 41.8 (active)
9 | Cc1sc2c(c1C)C(c1ccc(Cl)cc1)=NC(CC(=O)O)c1nnc(C)n1-2 (single isomer, unassigned; (+)) [(+)-JQ1 (free acid)] | 88.2
10 | CN(C)NC(=O)CCC(=O)O [Daminozide] | 88.8
11 | CC1=CC(=O)c2c(O)cccc2C1=O [Plumbagin] | 16.7 (active)
12 | N[C@@H]1C[C@H]1c1ccccc1 [Tranylcypromine (hydrochloride)] | 91.4
13 | Cc1sc2c(c1C)C(c1ccc(Cl)cc1)=N[C@@H](CC(N)=O)c1nnc(C)n1-2 | 93.5
14 | C[S+]([O-])CCCCN=C=S (centres undefined) [Sulforaphane] | 96.2
